Results reported in PubChem BioAssay AID488969 (Vanderbilt High Throughput Screening Facility, 2010).
Whole data set: some 110,000 compounds, median “z-score” near -0.1, cut for the highest 2% near 2. Only a selection was taken, and the highest values are over-represented in it overall. Calls of active or inactive are those of the source.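 Rule for the calls: active = z-score in the third read window above 3 or below -3; inactive = the rest.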

Molecular target: Metabotropic glutamate receptor 8 (Rattus norvegicus) (UniProt P70579)
Test: mGluR8 Gi/Go-coupled signaling modulation – cell-based, rat, thallium flux, HTS, primary screen (AID 488969)
Details: HEK293 rat mGluR8, GIRK (G protein-gated inwardly rectifying potassium channel) thallium flux, FluoZin2; at 10 µM; stronger effect = higher value; submaximal glutamate (EC20) added with thallium

Metabotropic glutamate receptor 8 (Rattus norvegicus), sequence (P70579 whole entry, looked up): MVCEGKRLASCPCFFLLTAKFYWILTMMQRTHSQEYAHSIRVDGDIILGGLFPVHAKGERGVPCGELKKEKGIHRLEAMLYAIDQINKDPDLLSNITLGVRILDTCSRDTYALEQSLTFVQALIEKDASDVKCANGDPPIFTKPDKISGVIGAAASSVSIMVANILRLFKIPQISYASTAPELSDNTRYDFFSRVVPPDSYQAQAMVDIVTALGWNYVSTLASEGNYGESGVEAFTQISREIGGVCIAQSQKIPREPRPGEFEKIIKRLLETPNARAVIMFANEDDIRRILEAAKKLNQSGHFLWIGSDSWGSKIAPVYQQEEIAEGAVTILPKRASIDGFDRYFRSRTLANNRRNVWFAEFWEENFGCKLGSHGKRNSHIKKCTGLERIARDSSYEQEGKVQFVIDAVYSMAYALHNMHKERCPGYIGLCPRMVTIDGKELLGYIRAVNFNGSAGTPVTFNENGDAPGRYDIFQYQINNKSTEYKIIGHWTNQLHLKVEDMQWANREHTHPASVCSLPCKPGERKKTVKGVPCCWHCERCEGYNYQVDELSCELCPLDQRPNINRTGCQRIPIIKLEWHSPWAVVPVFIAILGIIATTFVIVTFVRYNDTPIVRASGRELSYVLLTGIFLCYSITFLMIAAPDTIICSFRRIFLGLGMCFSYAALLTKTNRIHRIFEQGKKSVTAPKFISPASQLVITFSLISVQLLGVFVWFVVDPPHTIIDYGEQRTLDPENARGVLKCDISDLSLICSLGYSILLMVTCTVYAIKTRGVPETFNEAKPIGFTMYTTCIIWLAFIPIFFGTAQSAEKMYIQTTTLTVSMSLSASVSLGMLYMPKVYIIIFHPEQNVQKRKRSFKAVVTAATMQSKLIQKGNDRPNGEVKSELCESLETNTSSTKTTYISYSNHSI

| Structure (SMILES) | z-score |
| --- | --- |
| O=C(CC(=O)c1ccccc1)Nc1ccc2c(c1)OCCO2 | -0.987 |
| CCOC(=O)/C(=N\Nc1ccc(OC)cc1)c1csc(Nc2ccccc2)n1 | 0.551 |
| O=C1C2CCCN2C(c2cccc(Br)c2)N1c1ccc(F)cc1 (stereo not drawn) | -0.401 |
| CCOCCCNCC(=O)NC1(C)C2CCC(C2)C1(C)C (stereo not drawn) | -0.581 |
| Cc1ccc2[nH]c(=O)c3cc(C(=O)NCCN4CCN(C)CC4)sc3c2c1 | 0.666 |
| COc1ccc(-c2csc(-c3cc4ccccc4oc3=N)n2)cc1 | -0.00953 |
| CCCN(CCC)C(=S)NC(=O)c1ccc(Cl)cc1Cl | 14.4 (active) |
| CC(OC(=O)c1nsc(Cl)c1Cl)C(=O)NC(C)(C)C (stereo not drawn) | 0.181 |
| N=c1c(C(=O)NCc2ccco2)cc2c(=O)n3ccccc3nc2n1CCc1ccccc1 | 4.11 (active) |
| COCCn1c(C)cc(C2=NNC(=Nc3ccccc3)SC2)c1C | -0.413 |
| C=CCNC(=S)N/N=C/c1cn(-c2ccccc2)nc1-c1ccc(OC)cc1 | -0.184 |
| O=C(COC(=O)c1cn(-c2ccccc2)nc1-c1ccccc1)c1ccc([N+](=O)[O-])cc1 | -0.413 |
| CSc1nc(-c2ccccc2)[nH]c(=S)c1C(C)=O | 7.43 (active) |
| Clc1ccc(-c2nnc3n2CCCS3)cc1 | 0.105 |
| CCC(=O)N/C(=N\OCc1ccc(F)cc1)c1nonc1NC(=O)CC | -0.064 |
| CCOc1ccc(N/C(=C(/C(Cl)=C(Cl)Cl)[N+](=O)[O-])n2cncn2)cc1 | -0.895 |
| COC(=O)c1sc(NC(=O)COc2cccc(C)c2)nc1C | -0.0129 |
| Cc1nc(SCC(=O)Nc2cc(C)on2)c2c3c(sc2n1)CCCC3 | 2.03 |
| CCN(CC)c1ccc2cc(-c3nnc(-c4ccncc4)o3)c(=O)oc2c1 | -1.17 |
| Cc1cccc(C(=O)NN2C(=O)C3C(c4ccccc4)C=CC(c4ccccc4)C3C2=O)c1 (stereo not drawn) | 0.291 |
| COc1ccc2nc(/N=C\N(C)C)sc2c1 | 0.401 |
| CCCOc1ccc(-c2csc(N)n2)cc1[N+](=O)[O-] | -0.349 |
| COCCn1c(C)cc(C(=O)CN2C(=O)NC3(CCCCCCC3)C2=O)c1C | 0.319 |

| Structure (SMILES) | z-score |
| --- | --- |
| CCOC(=O)CSc1cccc2cccnc12 | 4.08 (active) |
| COc1ccccc1N1CCN(C(=O)c2ccc(CN3CCc4ccccc4C3)cc2)CC1 | -0.0526 |
| COc1ccccc1N1CCN(C(=O)CCCN2C(=O)c3cccc4cccc(c34)C2=O)CC1 | -0.334 |
| O=C1c2cccc3cc(Br)cc(c23)C(=O)N1Nc1ccc(Br)cc1 | -0.252 |
| S=C(Nc1ccccc1Cl)Nc1ccc(Cl)cc1Cl | 5.05 (active) |
| COCCCNC(=O)c1ccc(N2CCCC2)c(NS(=O)(=O)c2ccc(C)cc2)c1 | 0.547 |
| S=c1[nH]cc(-c2ccccc2)n1-c1ccccc1 | 0.267 |
| COCCNC(=O)c1ccc(C(=O)C(=O)c2ccccc2)cc1 | -0.189 |
| COC(=O)c1c(NC(=S)Nc2ccccc2Cl)sc(C)c1C | 0.827 |
| COC(=O)c1cc(NC(=O)c2cc(C)oc2C)cc(C(=O)OC)c1 | 0.433 |
| Cc1cc(=O)oc2cc(OCC(=O)Nc3cccc(S(=O)(=O)N(C)C)c3)ccc12 | -0.0464 |
| COc1ccc(CCNC2=NCC(C)S2)cc1 (stereo not drawn) | 0.0523 |
| Cc1cccc(C(=O)NCCc2nnc(SCC(=O)Nc3nc(C)cs3)n2C)c1 | 2.62 |
| Cc1ccccc1-n1nc(CSc2nc3ccccc3[nH]2)c(-c2ccccc2)c1N | -0.755 |
| CCOc1ccc(Cl)cc1CNCCNCCO | 0.172 |
| COc1nnc(-c2ccc(N3CCCCC3)c(NC(=O)C3CCCCC3)c2)c2ccccc12 | -0.3 |
| Cc1cc(C(F)F)n2ncc(C(=O)NCCc3ccc(Cl)cc3)c2n1 | -0.612 |
| CCCn1c(C)cc(/C=C(\C#N)C(=O)OCC(=O)Nc2ccc(OC)c(Cl)c2)c1C | -0.243 |
| Cc1sc2nc(C3CCCCC3)nc(SCC(=O)N3CC(=O)Nc4ccccc43)c2c1C | -0.0509 |
| CCc1cc2c(=O)[nH]c(Cc3ccccc3)nc2s1 | -0.371 |
| O=C(NNS(=O)(=O)c1cc(Cl)cc(Cl)c1)c1sccc1-n1cccc1 | 1.93 |
| CCN1CCN(C(=O)C2c3cc(OC)c(OC)cc3C(=O)N(C)C2c2ccc(SC)cc2)CC1 (stereo not drawn) | 0.574 |
| COc1cccc(C(c2nnnn2CCc2ccccc2)N2CCN(c3ccccc3)CC2)c1OC (stereo not drawn) | -0.689 |

| Structure (SMILES) | z-score |
| --- | --- |
| COc1ccc(-c2nnc(SC(C)C(=O)NNC(=O)c3ccc(C)cc3)o2)cc1 (stereo not drawn) | 2.1 |
| Cc1cc(Nc2ccc(Cl)cc2)nc(NCc2ccccc2)n1 | -0.173 |
| CC(C)OC(=O)c1c(NC(=O)c2ccco2)sc2c1CCCCC2 | -0.501 |
| CCCCNC(=S)NCCN1CCCCC1 | 0.407 |
| O=C(CCN1C(=O)C2CC=C(Cl)CC2C1=O)NCc1ccco1 (stereo not drawn) | -0.187 |
| O=C(Cn1c(=O)n(-c2ccccc2)c(=O)c2sccc21)N1CCCC1 | -0.24 |
| CCc1ccc(-c2nc(CN3CCC(C(=O)NCCc4ccc(OC)c(OC)c4)CC3)c(C)o2)cc1 | 0.471 |
| S=C1NCCOCCOCCOCCN1 | -0.259 |
| COc1ccccc1C(=O)NNC(=O)c1cccc(F)c1 | -0.0578 |
| Cc1cccc(C)c1NC(=O)CSc1nc(COc2ccccc2)nc2ccccc12 | 0.755 |
| S=C(NN=C1C2CC3CC(C2)CC1C3)Nc1ccccc1 | 11.7 (active) |
| O=C(O)C1CCCCN1S(=O)(=O)c1ccc2ccccc2c1 (stereo not drawn) | -0.217 |
| N#Cc1ccc(C(=O)Nc2nnc(-c3ccccn3)o2)cc1 | -0.232 |
| Cc1cccc(NC(=S)/N=C(\N)Nc2nc(C)c3ccc(C)cc3n2)c1 | -0.215 |
| COC(=O)c1ccccc1NC(=O)c1cccc(NC(=O)CSCc2ccccc2)c1C | -0.0727 |
| S=C(Nc1ccccc1)Nc1ccc(OCc2ccc(Cl)cc2Cl)cc1 | -0.223 |
| COc1cc(C)c(N)cc1C(C)C | 2.12 |
| CCc1nc2cc([N+](=O)[O-])c([N+](=O)[O-])cc2[nH]1 | -0.0776 |
| C/C(=C\C(=O)c1ccc(Br)cc1)NCc1ccccc1 | -0.0992 |
| CCN1CCN(c2cc(C)c3cc(NC(=O)c4ccncc4)ccc3n2)CC1 | 1.22 |
| CCN1CCN(C(=O)c2ccc(Sc3ccccc3Cl)c([N+](=O)[O-])c2)CC1 | 0.195 |
| COC(=O)c1c(C)[nH]c(C(=O)CSc2ncnc3sc(-c4ccccc4)cc23)c1C | 1.11 |
| CCOC(=O)CC1=C(C(=O)OCC)C(c2cccs2)C(C#N)=C(N)O1 (stereo not drawn) | 3.6 (active) |

| Structure (SMILES) | z-score |
| --- | --- |
| CN1CCC(OC(=O)COc2ccc(C(C)(C)C)cc2)CC1 | 0.712 |
| CC1CCCCN1CC(=O)Nc1ccc(Oc2ccccc2)cc1 (stereo not drawn) | 3.58 (active) |
| Oc1oc(-c2ccccc2)nc1C=Nc1cccc2ccccc12 | -0.00127 |
| COc1ccc(OC)c(NC(=O)Nc2ccc(Cl)cc2)c1 | 0.245 |
| O=C(NCc1ccco1)c1cccc(S(=O)(=O)N2CCc3ccccc32)c1 | -0.341 |
| Cc1ccc2ncccc2c1[N+](=O)[O-] | -0.242 |
| NS(=O)(=O)c1ccc(CCNC(=O)C2CCN(S(=O)(=O)c3cnc[nH]3)CC2)cc1 | -0.00955 |
| O=C(O)c1cccc(-c2ccc(/C=N/NC(=O)c3cccnc3)o2)c1 | -0.216 |
| Cc1ccc2c(c1)C1CCCC3C1N2CC(=O)N3Cc1ccccc1 (stereo not drawn) | -0.338 |
| CCN=c1scc(-c2cccs2)n1/N=C/c1cc(OC)ccc1O | 2.02 |
| C=CCN(CC=C)C(=S)NC(=O)/C=C/c1ccc(C)cc1 | 4.57 (active) |
| CCOC(=O)c1c(C)n(C)c2ccc(O)c(CN(C)C)c12 | 2 |
| O=c1c2ccccc2nc(SCc2nnc(-c3ccccc3)o2)n1-c1ccc(F)cc1F | -0.56 |
| O=C(NC(=S)N1CCCCC1)C12CC3CC(CC(C3)C1)C2 | 5.6 (active) |
| O=C(c1ccc(F)cc1)C1CCN(C(=S)Nc2ccccc2)CC1 | -0.612 |
| Clc1ccc(CN2C3=NCCCN3c3ccccc32)cc1 | 0.436 |
| O=C(NN=C1c2ccccc2-c2ccccc21)c1cccc(Br)c1 | 4.19 (active) |
| S=C(Nc1ccccc1)Nc1cc(Cl)ccc1Oc1ccccc1 | 3.43 (active) |
| N#C/C(=C\c1ccco1)C(=O)NCC1CCCO1 (stereo not drawn) | -0.0138 |
| CC(=O)c1ccccc1NC(=O)COC(=O)c1ccccc1NC(=O)c1ccccc1 | 0.161 |
| COc1ccc(C(=O)Nc2c(C)ccc3nsnc23)cc1[N+](=O)[O-] | 0.723 |
| Cc1cc(C)cc(NS(=O)(=O)c2ccc(NC(=S)NC(=O)c3ccc(Br)o3)cc2)c1 | 2.18 |
| Cc1nc2nc(-c3ccco3)[nH]n2c(=O)c1Cc1ccccc1 | -1.16 |

| Structure (SMILES) | z-score |
| --- | --- |
| CCNC(=S)N/N=C(\C)c1cccc([N+](=O)[O-])c1 | 0.559 |
| O=[N+]([O-])c1ccc(-c2nnc(CSc3nc(-c4ccccc4)nc4ccc(F)cc34)o2)cc1 | 0.0904 |
| Cc1nn(-c2ccccc2)c2c1C1(C(=O)N(C)c3ccccc31)C(C#N)=C(N)O2 (stereo not drawn) | -0.0421 |
| CC(=O)Nc1ccc(S(=O)(=O)Nc2nnc(C(C)(C)C)s2)cc1 | 0.307 |
| CC(C)CCNC(=S)Nc1ccc(F)cc1 | 0.97 |
| O=C(Cc1ccccc1)NC(NNc1ccccc1)(C(F)(F)F)C(F)(F)F | -0.447 |
| Cc1cc(C(=O)NC(=S)Nc2ccccc2N2CCCC2)ccc1[N+](=O)[O-] | 0.156 |
| CCc1ccc(Nc2nc3ccccc3c(=O)s2)cc1 | 2.82 |
| COc1ccc(/C=N/n2c(=S)n(C)c3ccccc32)cc1OC | 0.103 |
| c1ccc(-n2nnnc2-n2ccnc2)cc1 | 0.463 |
| O=C(NC(=S)Nc1ccccc1)c1cc(-c2ccccc2)nc2ccccc12 | 9.35 (active) |
| Fc1ccc(NC(=S)Nc2ccc(F)c(Cl)c2)cc1Cl | -0.0109 |
| CC(=O)N=C1SC2CS(=O)(=O)CC2N1c1ccc(-c2nc3ccc(C)cc3s2)cc1 (stereo not drawn) | 0.0589 |
| CCc1ccc2nc(N3C(=O)c4oc5ccccc5c(=O)c4C3c3ccc(OC)c(OC)c3)sc2c1 (stereo not drawn) | -0.133 |
| O=Cc1ccc(OC(=O)c2cc(Cl)nc3ccccc23)cc1 | -0.764 |
| c1ccc(Nc2nc(-c3ccccn3)cs2)cc1 | -0.545 |
| CCn1c2ccccc2c2cc(N)ccc21 | -0.216 |
| O=C(NC(Nc1nc2ccc([N+](=O)[O-])cc2s1)(C(F)(F)F)C(F)(F)F)c1ccccc1 | 6.52 (active) |
| CCOc1ccccc1C(=O)NC(CO)C(=O)O (stereo not drawn) | -0.109 |
| Cc1cc(-c2n[nH]c(=S)n2/N=C/c2cccc([N+](=O)[O-])c2)n[nH]1 | -0.221 |
| Oc1ccc(CNc2ccccc2)c2cccnc12 | 0.0879 |
